Results on ten compounds are retold here after PubChem BioAssay.

Active and inactive are the calls of the source.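 How the source made its calls, unless noted: active means inhibition at or above 50% at 10 µM; inactive means inhibition below 50%.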

Assay [1] can be described thus: inhibitors of TNFa-induced NFkB p65 translocation, primary screen, imaging, HUVEC, MLSMR starter and 10KST1 sets (AID 438;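 active means inhibition above 20% together with a positive visual image hit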;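 further: compound added about 3h40 before a 20 min TNFalpha stimulation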;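 on inhibition: signal is the nuclear over cytoplasmic p65 intensity ratio per well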). Particulars: HUVEC TNFa-induced p65 nuclear translocation; cell count: measured here: nuclei count (cytotoxicity indicator), at 2.08 µM; inhibition: at 2 µM, stronger effect = higher value, 0% TNFa-plus-vehicle, 100% no-TNFa wells.
A short description of assay [2]: reduction of polyQ htt aggregates in cells – imaging, exon1htt(103Q)mCFP cells, high-content imaging, primary screen (AID 483;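 active means visual image review flags a hit and inhibition of aggregation exceeds 20%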;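 further: compound exposure lasted 3 days before fixation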;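 on nuclei count: percent of the per-plate median nuclei count of sample wells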). Particulars: exon1htt(103Q)mCFP cell line, aggregate imaging, at 2 µM; inhibition of aggregation: stronger effect = higher value; nuclei count: measured here: cell count, toxicity.
The nature of assay [3]: endothelial E-selectin expression blockers – imaging, HUVEC, immunofluorescence, MLSMR starter and 10KST1 sets, primary screen (AID 487;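 active means visually confirmed hit in the image check and inhibition above 20%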;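 on inhibition: signal is fraction of cell area covered by stained E-selectin grains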;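 on nuclei count: 100% = median nuclei count of all wells on the same plate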). As to conditions: HUVEC TNFalpha-induced E-selectin immunofluorescence imaging, at 2 µM; inhibition: stronger effect = higher value; nuclei count: measured here: cell number, toxicity.
In assay [4] the target is Voltage-gated potassium channel subunit beta-2 (Rattus norvegicus) (UniProt P62483). Nature of the assay: inhibitors of rat Kvbeta2 reductase activity – biochemical, NADPH fluorescence, primary screen (AID 622;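 active means fluorescence slope higher than the sample average by over 3 SD, cut at about -0.22 in these data, passing the limit was not always enough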;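 further: slope of raw intensity against log time taken from 70 to 1610 s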). Particulars: recombinant KvBeta, 4-cyanobenzaldehyde reduction, at 10 µM, stronger effect = higher value.
Voltage-gated potassium channel subunit beta-2 (Rattus norvegicus), sequence (P62483 whole entry, looked up): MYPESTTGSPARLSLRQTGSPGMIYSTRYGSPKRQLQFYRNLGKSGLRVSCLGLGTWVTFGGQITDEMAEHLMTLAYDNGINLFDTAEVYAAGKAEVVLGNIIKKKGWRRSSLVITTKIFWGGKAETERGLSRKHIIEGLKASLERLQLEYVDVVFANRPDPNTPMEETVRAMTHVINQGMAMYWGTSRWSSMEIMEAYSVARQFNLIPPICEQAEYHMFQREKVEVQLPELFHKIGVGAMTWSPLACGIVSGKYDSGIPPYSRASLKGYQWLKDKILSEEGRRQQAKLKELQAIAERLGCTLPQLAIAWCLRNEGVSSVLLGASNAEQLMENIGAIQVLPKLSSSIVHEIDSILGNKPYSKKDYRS
For assay [5] the target is unchanged. The assay is described as follows: enhancers of rat Kvbeta2 NADPH turnover – biochemical, NADPH fluorescence, primary screen (AID 623;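 active means NADPH fluorescence slope more negative than the mean of all samples by about 3 SD, 99.7% confidence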;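 further: fluorescence intensity change per second fitted from 20 to 320 s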). Particulars: Recombinant KvBeta, NADPH fluorescence decrease slope, 10 min; at 10 µM; stronger effect = lower value.
For assay [6], the target named is Alpha-2C adrenergic receptor (Homo sapiens) (UniProt P18825). The assay is described as follows: compounds altering alpha2C-coupled GIRK flux – cell-based, HEK293 alpha2C/GIRK1/2, thallium flux, primary screen (AID 624;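 active means fluorescence slope after compound addition differing from the mean of all screened samples at 99.7% confidence, in either direction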;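 further: slope of fluorescence ratio to pre-addition baseline per second over 15 to 24 s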). Particulars: thallium flux BTC fluorescence, at 10 µM, actives lie on both sides.
Alpha-2C adrenergic receptor (Homo sapiens), sequence (P18825 whole entry, looked up): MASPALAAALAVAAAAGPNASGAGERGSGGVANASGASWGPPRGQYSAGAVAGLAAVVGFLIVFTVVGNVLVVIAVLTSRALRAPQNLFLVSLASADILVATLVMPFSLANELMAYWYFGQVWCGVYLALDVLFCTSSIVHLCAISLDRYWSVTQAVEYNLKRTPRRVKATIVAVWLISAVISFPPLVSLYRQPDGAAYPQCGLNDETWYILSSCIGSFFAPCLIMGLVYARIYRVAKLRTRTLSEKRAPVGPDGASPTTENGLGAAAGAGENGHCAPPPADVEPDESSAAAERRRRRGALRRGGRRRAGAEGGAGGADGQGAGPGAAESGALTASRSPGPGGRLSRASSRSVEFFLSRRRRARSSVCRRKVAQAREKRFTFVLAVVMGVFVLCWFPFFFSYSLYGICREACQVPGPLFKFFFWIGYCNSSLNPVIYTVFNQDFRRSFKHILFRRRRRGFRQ
A short description of assay [7]: blockers of RIG-like receptor reporter activation – cell-based, Sendai virus stimulus, luciferase, 10K MLSCN set, TLR/RLR signaling modifier project, primary screen (AID 602276).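 Further: firefly luciferase from ISG56 promoter only with Renilla not read in this screen; 0% = Sendai virus plus DMSO and 100% = medium plus DMSO without virus.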 As to conditions: HEK293 RL24 IRF3 luciferase reporter, at 10 µM, stronger effect = higher value. Background: A reporter such as luciferase makes a cellular process visible.
The nature of assay [8]: TLR3 IRF3 reporter activation blockers – cell-based, poly I:C stimulus, luciferase, 10K MLSCN set, primary screen (AID 602277;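 active means inhibition of the reporter signal at or above 50%; inactive means inhibition below 50%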). As to conditions: HEK293-TLR3 RL24 IRF3 luciferase reporter, at 10 µM, stronger effect = higher value.

A word on the inhibition: it is the relative decrease from the control value, in per cent. With `O=C(c1ccccc1)N1CCN(CC2CC=CCC2)CC1` (stereo not given), the cell count in assay [1] was determined as 391. For the same compound, the inhibition is -9.9% (inactive) in assay [1], -93.3% (inactive) in assay [3], 6.11% (inactive) in assay [7] and 19.5% (inactive) in assay [8]. For the same compound, in assay [2], the inhibition of aggregation was 21.1% (inactive). Also, the figures for the nuclei count in assay [2] and in assay [3] were 91% and 69.8%, respectively. Also, in assay [4], the fluorescence slope is -0.304 (inactive). For the same compound, in assay [5], the NADPH fluorescence slope was 2.3e-05 (inactive). Further, the slope in assay [6] was 0.00325 (inactive).

`CC1Cc2nc(SCC(N)=O)n(Cc3ccccc3)c(=O)c2S1` (stereo not given): the cell count in assay [1] turned out to be 633. Also, the inhibition in assay [1] was -14% (inactive); in assay [3] it was -15.2% (inactive); in assay [7], -2.11% (inactive); in assay [8], 36% (inactive). The inhibition of aggregation in assay [2] was 1.8% (inactive). Also, the nuclei count in assay [2] worked out at 90.7%; in assay [3], 113%. Besides, in assay [4], the fluorescence slope was -0.438 (inactive). Further, the NADPH fluorescence slope in assay [5] is 2.5e-05 (inactive). Besides, in assay [6], the slope is 0.00575 (inactive).

As to `COc1ccccc1NS(=O)(=O)c1ccc(OC)c(OC)c1`, the cell count in assay [1] turned out to be 401. Besides, the inhibition in assay [1] was 5.5% (inactive); in assay [3], 30.1% (inactive); in assay [7] it was 1.27% (inactive); in assay [8], 24.3% (inactive). Also, the inhibition of aggregation in assay [2] was 0.8% (inactive). Also, the nuclei count stood at 101% in assay [2] and 96% in assay [3]. In assay [4], the fluorescence slope is -0.484 (inactive). Moreover, in assay [5], the NADPH fluorescence slope was -4.4e-05 (inactive). Further, the slope in assay [6] is 0.00597 (inactive).

Consider `Cc1cc(C)n(C(=O)C23CC4CC(CC(C4)C2)C3)n1`, for which the cell count in assay [1] was 448. In addition, the inhibition was 0.9% (inactive) in assay [1], -12% (inactive) in assay [3], 6.1% (inactive) in assay [7] and 17.9% (inactive) in assay [8]. In assay [2], the inhibition of aggregation is 14.6% (inactive). In addition, the nuclei count in assay [2] is 102%; in assay [3], 89.4%. Further, the fluorescence slope in assay [4] was -0.514 (inactive). The NADPH fluorescence slope in assay [5] was -2.3e-05 (inactive). For the same compound, the slope in assay [6] is 0.00607 (inactive).

`O=C(C1CCCN1S(=O)(=O)c1cccc2cccnc12)N1CCn2c1nc1ccccc12` (stereo not given): the cell count in assay [1] is 626. In addition, the inhibition in assay [1] was -1.1% (inactive); in assay [3], -28.6% (inactive); in assay [7] it was 8.59% (inactive); in assay [8], 21.7% (inactive). The inhibition of aggregation in assay [2] is -15.8% (inactive). In addition, the nuclei count stood at 117% in assay [2] and 124% in assay [3]. Also, the fluorescence slope in assay [4] was -0.63 (inactive). Also, the NADPH fluorescence slope in assay [5] was -1.3e-05 (inactive). Besides, in assay [6], the slope is 0.00657 (inactive).

As to `Oc1cccc(Nc2nc(NCC3CCCO3)c3ccccc3n2)c1` (stereo not given), the cell count in assay [1] came out at 555. The inhibition in assay [1] was -70.4% (inactive); in assay [3], -47.9% (inactive); in assay [7] it was 14.4% (inactive); in assay [8] it was -32.6% (inactive). In assay [2], the inhibition of aggregation was -4.4% (inactive). The nuclei count in assay [2] stood at 95.5%; in assay [3], 104%. Also, the fluorescence slope in assay [4] was -0.612 (inactive). Moreover, in assay [5], the NADPH fluorescence slope was 2.9e-05 (inactive). Also, in assay [6], the slope is 0.00401 (inactive).

`CS(=O)(=O)NCc1ccc(C(=O)NCc2ccccc2)cc1`: the cell count in assay [1] worked out at 640. The inhibition in assay [1] was 3.3% (inactive); in assay [3] it was -19.7% (inactive); in assay [7] it was -0.454% (inactive); in assay [8] it was 5.61% (inactive). Further, the inhibition of aggregation in assay [2] was 0% (inactive). Further, the nuclei count was found to be 104% in assay [2] and 109% in assay [3]. The fluorescence slope in assay [4] is -0.415 (inactive). In assay [5], the NADPH fluorescence slope is -3.9e-05 (inactive). Moreover, in assay [6], the slope is 0.003 (inactive).

Regarding `O=C(NCCN1CCOCC1)c1ccc2c(c1)N(Cc1ccccc1F)C(=O)CS2`, the cell count in assay [1] was found to be 591. Further, the inhibition was 5.8% (inactive) in assay [1], -51.7% (inactive) in assay [3], 9.96% (inactive) in assay [7] and 22.6% (inactive) in assay [8]. In addition, in assay [2], the inhibition of aggregation is 6% (inactive). Further, the nuclei count in assay [2] was determined as 67.6%; in assay [3], 111%. Moreover, the fluorescence slope in assay [4] is -0.456 (inactive). In assay [5], the NADPH fluorescence slope is -2e-06 (inactive). For the same compound, the slope in assay [6] is 0.00607 (inactive).

Take `Cc1cc(NC(=O)CCCC(=O)Nc2ccc(F)cc2)no1`: the cell count in assay [1] is 423. Besides, the inhibition in assay [1] was -10.5% (inactive); in assay [3], -43% (inactive); in assay [7], 5.46% (inactive); in assay [8], 34.4% (inactive). For the same compound, in assay [2], the inhibition of aggregation is 13.2% (inactive). Further, the results for the nuclei count in assay [2] and in assay [3] were 72.2% and 107%, respectively. In assay [4], the fluorescence slope was -0.477 (inactive). Besides, the NADPH fluorescence slope in assay [5] was 9.1e-07 (inactive). Moreover, the slope in assay [6] was 0.0057 (inactive).

Turning to `O=C(CSc1nnc(-c2cccs2)o1)NCC1CN(Cc2ccccc2)CCO1` (stereo not given), in assay [1], the cell count is 669. Moreover, the inhibition in assay [1] was 7.8% (inactive); in assay [3], -87.4% (inactive); in assay [7], -0.491% (inactive); in assay [8], -12.1% (inactive). For the same compound, the inhibition of aggregation in assay [2] was 4.9% (inactive). Besides, the nuclei count in assay [2] turned out to be 92.2%; in assay [3], 140%. Moreover, the fluorescence slope in assay [4] was -0.607 (inactive). For the same compound, the NADPH fluorescence slope in assay [5] was -6.7e-06 (inactive). Further, in assay [6], the slope was 0.00563 (inactive).
